Laboratory results published in PubChem BioAssay AID602125 (The Scripps Research Institute Molecular Screening Center, 2011).
Screen size: about 1,300 compounds; about 110 (8.5%) were called active. These entries were drawn from the full list. Unmarked numbers belong to inactive results. Cut-off read from the data, not from the text of the source: active = inhibition above about 6.5%; inactive = the rest.

Test: quenching of GFP signal – biochemical, fluorescence, artefact control for Rin1-Abl interaction inhibitor project (AID 602125);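 note: ABL1-eGFP fusion protein alone without its partner RIN1-SBP; 0% = protein with vehicle and 100% = wells lacking protein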
Settings: inhibitors/quenchers counterscreen, at 6.75 µM, hits give high values
Cc1cc(NC(=O)CSCC(=O)NC(C)c2ccccc2)no1 (stereo not given) showed an inhibition of 0.79%.
OC[C@@H]1CN(Cc2ccc(Cl)cc2)C[C@H](n2cnc3c(NCc4ccncc4)ncnc32)O1 gave an inhibition of 0.89%.
In the case of Oc1cccc2cc(-c3ccncc3)cnc12, the inhibition is reported as 11.6% (active).
Molecule C=CCn1c2ccccc2c2nnc(SCc3[nH]c(=O)[nH]c3C(=O)CCCCC(=O)OCC)nc21 has an inhibition of 0.3%.
CC(=O)NC(c1cccs1)c1cc(Br)c2cccnc2c1O (stereo not given) gave an inhibition of 4.24%.
With Cc1cccc(N(C)C(=O)CN2C(=O)COc3ccc(S(=O)(=O)N4CCCCCC4)cc32)c1 the inhibition was -2.16%.
With Cc1nn(-c2ncc(C(F)(F)F)cc2Cl)c(=O)n1-c1ccccc1 the inhibition was -0.58%.
O=c1c2c(nc3n1CCCCC3)sc1c(O)cccc12 showed an inhibition of 0.41%.
O=C(CNCc1ccco1)Nc1cc(S(=O)(=O)N2CCOCC2)ccc1N1CCCC1 gave an inhibition of 2.49%.
In the case of COc1ccc(CNC(=O)c2cc(C(=O)C3CC3)c[nH]2)cc1, the inhibition is reported as 0%.
Molecule CC(C)CNS(=O)(=O)c1ccc(C(=O)Nc2ccc3c(c2)OCO3)cc1 has an inhibition of -1.46%.
With O=C(COc1ccc(S(=O)(=O)NCCc2ccccc2)cc1)N1CCCC1 the inhibition was -1.34%.
CCCn1c(N)c(C(=O)CSc2nnc(-c3cccnc3)n2-c2ccc(C)cc2C)c(=O)[nH]c1=O showed an inhibition of -2.86%.
Work on CCOC(=O)N1CCN(C(=O)C2CCCN(c3ncnc4c3sc3cccc(F)c34)C2)CC1 (stereo not given) yielded an inhibition of 0.85%.
CSc1ncnc2c1ncn2CC(=O)C1CCC2C3CCC4=CC(=O)CCC4(C)C3CCC12C (stereo not given) gave an inhibition of 0.43%.
Oc1c(CN2CCN(c3ccc(F)cc3)CC2)cc(Cl)c2cccnc12 showed an inhibition of 1.29%.
O=c1cc(CO)oc(CN2CCC(Cc3ccccc3)CC2)c1O gave an inhibition of 0.68%.
With NC1=CC(=O)C(=O)c2cccnc21 the inhibition was 8.89% (active).
CCOc1ccc(S(=O)(=O)N2CCCCC2)cc1NC(=O)CN1CCCC1c1cccs1 (stereo not given) showed an inhibition of -2.43%.
Cc1ccccc1C(=O)N1CCC(C(=O)Nc2ccc(S(=O)(=O)N(C)C(C)C)cc2)CC1 gave an inhibition of 0.2%.
In the case of COC(=O)c1ccc(COC(=O)C2CCN(S(=O)(=O)c3c(Cl)cccc3Cl)CC2)o1, the inhibition is reported as 1.86%.
For C[C@@H]1CN([C@H](C)CO)S(=O)(=O)c2ccc(C#C[C@@H](C)O)cc2O[C@@H]1CN(C)Cc1ccc(-c2ccccc2)cc1, the inhibition was -1.52%.
With C=CCn1cc(C(=O)NCc2ccc(Cl)cc2)c(=O)c2cc(S(=O)(=O)N(CC)CC)ccc21 the inhibition was -0.53%.
For C#CCOCCOCCOCCNc1nc(N2CCN(C(=O)C(Cc3ccc(O)cc3)n3cc(C(N)CC(C)C)nn3)CC2)nc(N2CCN(C(=O)C(Cc3ccc(O)cc3)n3cc(C(N)C(C)CC)nn3)CC2)n1 (stereo not given), the inhibition was -1.04%.
O=C(CC1SCCNC1=O)Nc1ccc(Cl)cc1 (stereo not given) gave an inhibition of 0.84%.
In the case of COCCNC(=O)Nc1ccc2nc(-c3ccco3)c(-c3ccco3)nc2c1, the inhibition is reported as 15.8% (active).
CCOC(=O)CN(C(=O)COc1nc(C)cc(C)c1C#N)c1ccc(Cl)cc1 gave an inhibition of -1.77%.
CCOC(=O)N1CCN(C(=O)C2CCN(c3ncnc4c3sc3cccc(F)c34)CC2)CC1 showed an inhibition of 1.39%.
With O=c1ccc2c(-c3ccccc3S(=O)(=O)O)c3ccc(O)c(O)c3oc-2c1O the inhibition was 60.6% (active).
In the case of O=C(c1cn(-c2ccccc2)nc1-c1cc2ccccc2oc1=O)N1CCOCC1, the inhibition is reported as -1.57%.
O=C(Nc1ccc(OC(F)(F)F)cc1)c1ccc2c(c1)no[n+]2[O-] gave an inhibition of 0.62%.
Work on O=C(NNc1c2ccccc2nc2ccccc12)c1cc2ccccc2cc1O yielded an inhibition of 2.7%.
Cc1ccc(-n2c(SCC(=O)NCc3ccc4c(c3)OCO4)nnc2-c2cccnc2)c(C)c1 showed an inhibition of 0.57%.
Work on NS(=O)(=O)c1ccc(CCNC(=O)Nc2ccc(Cl)cc2)cc1 yielded an inhibition of 2.08%.
In the case of CCOc1ccc(-n2c(SCC(=O)NC3CCS(=O)(=O)C3)nnc2-c2cccnc2)cc1 (stereo not given), the inhibition is reported as -0.86%.
For O=C(Nc1ccc(S(=O)(=O)Nc2ncccn2)cc1)c1cncc(Br)c1, the inhibition was 0.85%.
With CC(CCO)Nc1nc2c([nH]1)c(=O)n(C)c(=O)n2C (stereo not given) the inhibition was -2.15%.
With Cc1c(CC(=O)N2CCN(C(=O)C3COc4ccccc4O3)CC2)c(=O)oc2c(O)c(O)ccc12 (stereo not given) the inhibition was 21.4% (active).
With C=C1c2c(Cl)ccc(O)c2C(O)=C2C(=O)[C@]3(O)C(O)=C(C(N)=O)C(=O)[C@@H](N(C)C)[C@@H]3[C@@H](O)C12 (stereo not given in full) the inhibition was 14.2% (active).
With Cc1cc2ccccc2n1CCNC(=O)COc1ccc2ccccc2c1 the inhibition was 0.81%.
For CN(C(=O)c1ccc(NC(=O)Cc2cccc(NC(=O)C3CCN(C(=O)c4ccccc4)CC3)c2)cc1)C1CC1, the inhibition was -0.72%.
In the case of Cc1ccc(C(NC(=O)C2CCN(CCOc3ccc(Cl)cc3Cl)CC2)c2ccccn2)cc1 (stereo not given), the inhibition is reported as -1.38%.
CCOc1ccc(CNC(=O)C2CCCN(c3nnc(C)c4c(C)n(-c5ccccc5)nc34)C2)cc1 (stereo not given) gave an inhibition of -0.63%.
CC(OC(=O)c1ccccc1NCCO)C(=O)Nc1ccnn1C(C)C (stereo not given) gave an inhibition of 0.13%.
For CCOC(=O)N1CCC(c2cc(=O)n(-c3ccccc3)[nH]2)CC1, the inhibition was -3.53%.
CN(Cc1c(F)cccc1Cl)C(=O)CNC(=O)c1ccc2c(c1)OCO2 gave an inhibition of 0%.
Molecule COc1cc(C(=S)N2CCOCC2)ccc1O has an inhibition of -0.21%.
In the case of CCc1ccc(CN(C)C(C)C(=O)Nc2ccc(S(=O)(=O)N3CCCC3)cc2)cc1 (stereo not given), the inhibition is reported as -0.29%.
CC(=O)Nc1ccc(CN2CCC(Oc3ccc(C(=O)N4CCCC4)cc3)CC2)cc1 gave an inhibition of -0.82%.
In the case of CCc1cc2c(N3CCN(c4nnc(CC)s4)CC3)ncnc2s1, the inhibition is reported as -3.38%.
Molecule Nc1nc2n(n1)C(c1ccco1)CC(c1ccc(Cl)c(Cl)c1)N2 (stereo not given) has an inhibition of -3.07%.
Work on Cc1ccccc1CN1C[C@@H]2C[C@@H](c3ccc4nsnc4c3)N3CCC[C@@]23C1=O yielded an inhibition of 0.34%.
For CN(C)c1ccc(N/C=C/C(=O)C(F)(F)F)cc1, the inhibition was 0.06%.
Work on CN(CC(=O)Nc1ccc(F)cc1)CC(=O)Nc1ccc(Cl)c(S(=O)(=O)N2CCOCC2)c1 yielded an inhibition of -1.92%.
Molecule Nc1cc(=O)c2[nH]cnc2[nH]1 has an inhibition of 0.27%.
